The values that follow come from PubChem BioAssay (NCI).

Where “and” joins values, the source holds several entries; their conditions need not be identical. Identical values can stand only once. Compounds without any hit were thinned out: in the full panel of roughly 79,000, 15% have a hit. Unmarked numbers belong to inactive results. Calls of active or inactive are those of the source. Rule as the data show it: active = growth inhibition above about 70%; inactive = the rest.

Experiment [1] can be described thus: NCI Yeast Anticancer Drug Screen. Data for the rad50 strain (AID 155).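 Also: 0% = growth of vehicle-only cultures of the same strain.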 Conditions: S. cerevisiae rad50 strain growth inhibition, active compounds read high; at 50.0 µM unless noted. In a few lines:
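A DNA repair-deficient yeast mutant serves as the test organism; compound-induced growth inhibition is calculated against vehicle-treated cells.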

Experiment [2] in a line: NCI Yeast Anticancer Drug Screen. Data for the mec2-1 strain (AID 157). Conditions: S. cerevisiae mec2-1 strain, active compounds read high; at 50.0 µM unless noted. The gist of the method: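 Compounds were applied to mec2-1 yeast cells. Their growth was then compared with that of vehicle-treated cultures to give growth inhibition.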
The nature of experiment [3]: NCI Yeast Anticancer Drug Screen. Data for the sgs1 mgt1 strain (AID 161).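 Also: 0% = growth of cultures given vehicle only.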 Conditions: S. cerevisiae sgs1 mgt1 strain, active compounds read high; at 50.0 µM unless noted. The gist of the method: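 Yeast cells carrying a defined DNA-repair defect were exposed to test compounds. Growth inhibition was measured relative to vehicle-treated controls.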
The nature of experiment [4]: NCI Yeast Anticancer Drug Screen. Data for the cln2 rad14 strain (AID 165).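 Also: 0% = growth equal to vehicle treated cultures.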 Conditions: S. cerevisiae cln2 rad14 strain, active compounds read high; at 50.0 µM unless noted. The gist of the method:
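Strain: cln2 rad14 yeast, altered in cell cycle control and DNA damage repair. Read-out: growth inhibition vs vehicle.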

Experiment [5] in a line: NCI Yeast Anticancer Drug Screen. Data for the bub3 strain (AID 167). Conditions: S. cerevisiae bub3 mutant strain, active compounds read high; at 50.0 µM unless noted. The gist of the method: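 Inhibition values come from growth of compound-treated mutant yeast normalised to vehicle-treated controls.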
Experiment [6] is described as follows: NCI Yeast Anticancer Drug Screen. Data for the mlh1 rad18 strain (AID 175). Conditions: S. cerevisiae mlh1 rad18 strain growth inhibition, active compounds read high; at 50.0 µM unless noted. The gist of the method: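 A repair-deficient yeast strain is exposed to test compound, and growth is scored relative to vehicle-treated controls.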

As to `CCC(=O)COc1ccc(NC(NC(=O)C(C(F)(F)F)C(F)(F)F)(C(F)(F)F)C(F)(F)F)cc1`, the growth inhibition in experiment [1] was 16.2%; in experiment [2], -24.8%; in experiment [3] it was 6.5%; in experiment [4] it was 29.2%; in experiment [5] it was -3.3%; in experiment [6], -16%.
As for `CN(C(=O)c1ccc([N+](=O)[O-])cc1)C(c1ccco1)P(=O)(c1ccccc1)c1ccccc1` (stereo not given), the growth inhibition in experiment [1] was 71.1% (active); in experiment [2] it was 36.4%; in experiment [3], 56.5%; in experiment [4], 0.4%; in experiment [5], 46.2%; in experiment [6] it was 26.4%.
Turning to `O=CC(=O)C(O)C(O)C(O)CO` (stereo not given), the growth inhibition is 9.5% in experiment [1]; 22.9% in experiment [2]; 26.2% in experiment [3]; -0.05% in experiment [4]; -4.95% in experiment [5]; 19.4% in experiment [6].
For `Cc1ccc([N+](=O)[O-])cc1NC(=O)N(Cc1ccccc1)Cc1ccccc1`, the growth inhibition was 8.7% in experiment [1]; 1.5% in experiment [2]; 10.8% in experiment [3]; 9.4% in experiment [4]; 17.3% in experiment [5]; -0.05% in experiment [6].
Consider `CN=C1CC2c3cc(OC)c(OC)cc3CCN2C2=C1C(=O)CC(C)(C)C2` (stereo not given), for which the growth inhibition in experiment [1] was 17.1%; in experiment [2], 18.5%; in experiment [3], 15.1%; in experiment [4], -19%; in experiment [5] it was 36.4%; in experiment [6], 16.6%.
Regarding `O=[N+]([O-])C(c1ccccc1)C(c1ccccc1)C(c1ccccc1)[N+](=O)[O-]` (stereo not given), the growth inhibition in experiment [1] is 4.25%; in experiment [2] it was 6.05%; in experiment [3], 5.6%; in experiment [4], 23.2%; in experiment [5] it was 22.6%; in experiment [6], 10%.
Regarding `CSc1ncc(C(N)=O)c(N)n1`, the growth inhibition is -2.05% and 12% in experiment [1]; 3.5% and -12.9% in experiment [2]; -3.35% and -9.65% in experiment [3]; -38% and -12.4% in experiment [4]; -6.7% and -12.6% in experiment [5]; 2.45% and 13.2% in experiment [6].
As to `N=c1oc2ccc(Cl)cc2cc1C(=O)Nc1ccccc1`, the growth inhibition in experiment [1] was 32.2%; in experiment [2], 32.7%; in experiment [3], -10.6%; in experiment [4], 14.1%; in experiment [5], 15.6%; in experiment [6] it was -35%.
With `CC(=O)c1ccc(Cl)cc1Cl`, the growth inhibition in experiment [1] was -12.4%; in experiment [2], -11.8%; in experiment [3], -3.7%; in experiment [4], -6.65%; in experiment [5] it was -13.3%; in experiment [6], -38.5%.
Regarding `CNC(=O)OCc1c(COC(=O)NC)c(C)n(-c2ccc(Cl)cc2)c1C`, the growth inhibition in experiment [1] is 38.8%; in experiment [2], 40.4%; in experiment [3], 83.2% (active); in experiment [4], 24.6%; in experiment [5], 84.5% (active); in experiment [6], 91.3% (active).
With `OCCCCCSc1ccccc1`, the growth inhibition in experiment [1] is 17.4%; in experiment [2], 4.35%; in experiment [3] it was 7.95%; in experiment [4], 1.95%; in experiment [5], -11.1%; in experiment [6], 7.3%.
`CCCCCN=C(N)C(N)=NCCCCC`: the growth inhibition in experiment [1] is 47.8%; in experiment [2] it was 8%; in experiment [3], 24.7%; in experiment [4], -31.1%; in experiment [5], 5.5%; in experiment [6], 24.9%.
With `Cc1ccc2c(ccc3nc(N)nc(N)c32)c1`, the growth inhibition in experiment [1] is -0.4%; in experiment [2] it was 11.5%; in experiment [3], -5.55%; in experiment [4] it was -42.9%; in experiment [5], -47.3%; in experiment [6], -2.65%.
`Cc1c2c(c(C)c3c1C(=O)c1cc4c(cc1C3=O)OCO4)OC(C)(C)O2`: the growth inhibition in experiment [1] was 14.3%; in experiment [2], 0.35%; in experiment [3], 21.4%; in experiment [4], 8.95%; in experiment [5] it was 11.6%; in experiment [6], 23.1%.
Regarding `N#C/C(=C\C1CCCCC1Cl)C1CCC([N+](=O)[O-])CC1` (stereo not given), the growth inhibition is 12.6% in experiment [1]; 5.15% in experiment [2]; 17.2% in experiment [3]; -8.35% in experiment [4]; 32.8% in experiment [5]; 18.1% in experiment [6].
Turning to `CC(C)C1=CCC2C(=C1)CCC1C(C)(N=C=O)CCCC21C` (stereo not given), the growth inhibition was -28.6% in experiment [1]; -10.1% in experiment [2]; -7.7% in experiment [3]; -51.8% in experiment [4]; 38.8% in experiment [5]; -4% in experiment [6].
With `O=C(CCCl)Nc1ccc(C(=O)CCc2cccc(NC(=O)CCCl)c2)cc1`, the growth inhibition in experiment [1] is 28.9%; in experiment [2] it was 2.65%; in experiment [3], 7.75%; in experiment [4], 22.5%; in experiment [5], -0.65%; in experiment [6] it was 6.3%.
As to `O=C(O)c1cc(C(=O)O)cc(C(=O)O)c1`, the growth inhibition in experiment [1] is -1.55%; in experiment [2], -16.2%; in experiment [3] it was -8.1%; in experiment [4] it was -56.9%; in experiment [5], -3.05%; in experiment [6] it was -30.1%.
Take `CCCCn1cnc2c(SC)ncnc21`: the growth inhibition in experiment [1] was -8.1%; in experiment [2], -23.9%; in experiment [3], -18.4%; in experiment [4], -0.35%; in experiment [5], -32.8%; in experiment [6], -3.65%.
With `O=C(O)CCc1[nH]c(I)nc1I`, the growth inhibition was 17.1% in experiment [1]; 14.3% in experiment [2]; 5.3% in experiment [3]; -0.7% in experiment [4]; -7.45% in experiment [5]; 29.5% in experiment [6].
